Sampled rows, rich in hits. Any-hit rate of the full collection: about 2.8%.
Peg3 promoter: inhibitors of Peg3 promoter; HeLa PEG-Prom luciferase reporter, luminescence, overnight; AID 588405; inhibition, % at 20 µM; 1.7% of 360,000 active;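 active = inhibition of at least 50% at 20 µM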
HIF-2a block: inhibitors of HIF-2a | 0.72% of 360,000 active | inhibition, % at 18.8 µM | AID 624352 | 786-0 RCC cells HIF-2a reporter, luciferase luminescence, overnight;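 active = inhibition of the luminescence signal of 40% or more relative to plate controls, in a single-dose primary screen at 18.75 µM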
Shn3 inh set2: inhibitors of Schnurri-3 3'UTR reporter in osteoblasts | Clone20 osteoblast Shn3 3'UTR firefly luciferase, 24 h | inhibition, % at 12.5 µM | 0.52% of 360,000 active | AID 588674;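 active = mean inhibition of at least 75% with every replicate also reaching 75%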;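 also: 0% = median of neutral control wells and 100% = pilot-screen positive control compound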
KKLEB cytotox: counter-screen for CF NF-kB inhibitors: cytotoxicity; KKLEB CF airway cells viability, ATPlite luminescence, overnight; hits give low values; cells stimulated with P. aeruginosa culture filtrate; activity change (cytotoxicity), % at 5 µM; 0.36% of 360,000 active; AID 602141;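 active = corrected activity change at or below -50% at 5 µM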
TRPM1 prom inh: inhibitors of MITF-driven TRPM1 promoter in melanoma cells; SK-MEL-5 TRPM1 promoter luciferase, 24 h; inhibition, % at 12.5 µM; 0.83% of 330,000 active;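 active = mean inhibition across replicates of 60% or more, whatever share of single replicates reaches that level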
CF NFkB block: cystic fibrosis NF-kB activation inhibition; KKLEB NF-kB-GFP reporter, PAF-induced, GFP fluorescence overnight; inhibition, % at 5 µM; 0.86% of 360,000 active;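 active = at least 50% inhibition at 5 µM, scaled per plate between neutral and stimulator controls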;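 also: PAF is a Pseudomonas aeruginosa culture filtrate used as stimulus; plate controls were PAF-stimulated DMSO wells for no effect and unstimulated DMSO wells for full effect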
* marks the source's active call; other numbers are inactive results; / = not tested or not shown.

SMILES | Peg3 promoter | HIF-2a block | Shn3 inh set2 | KKLEB cytotox | TRPM1 prom inh | CF NFkB block
O=C(NC(c1ccccc1)c1ccsc1)C1CCN(CCOc2ccc(Cl)cc2Cl)CC1 (stereo not drawn) | 53.8* | -13.4 | -9.9 | -31.2 | / | 7.5
OCC1OC(n2cnc3c(NCc4ccccc4O)ncnc32)C(O)C1O (stereo not drawn) | 70.7* | -25.3 | 77.2 | -53.6* | 59.4 | 30.4
O=C(NCCCN1CCOCC1)C(=O)N/N=C/c1c2ccccc2cc2ccccc12 | 70.4* | 32.8 | 13.3 | -4.6 | 20.6 | -14.6
O=C1/C(=C/C=C/c2ccccc2)Oc2c1ccc(O)c2CN1CCN(CCO)CC1 | -20.6 | 0.0 | -14.8 | 5.8 | 0.7 | 1.5
COc1ccc(Cc2[nH]n3c(=O)cc(C)nc3c2-c2ccccc2)cc1 | 15.6 | 22.4 | 44.9 | -4.2 | 22.1 | 7.9
O=c1c2sc3nc(N4CCOCC4)c4c(c3c2ncn1C(c1ccccc1)c1ccccc1)CCCC4 | 7.7 | 9.7 | 6.7 | 15.0 | -5.0 | -5.4
O=C(O)c1ccc(/C=N/NC(=O)c2cc(-c3cccs3)nc3ccccc23)cc1 | 65.0* | -13.6 | -18.9 | -8.2 | -6.2 | 2.3
S=c1[nH]nc(-c2cc(-c3ccccc3)n[nH]2)n1/N=C/C(Br)=C/c1ccccc1 | 107.9* | 26.4 | 73.6 | -76.9* | / | 104.4*
CC1C(c2ccccc2)N(C)C(c2ccccc2)C(C)C1(O)C#Cc1ccccc1 (stereo not drawn) | 61.6* | 0.2 | 2.5 | -18.0 | 6.3 | 24.9
COc1cc(/C=N/NC(=O)c2ccncc2)ccc1OC(=O)c1cc(OC)c(OC)c(OC)c1 | -4.7 | 7.8 | -2.1 | 6.2 | -1.6 | -23.6
COc1ccc2nc(NC(=O)Nc3ccccc3)sc2c1 | -245.5 | -182.8 | -26.7 | -14.4 | -63.3 | 7.2
CC(OC(=O)CC(NC(=O)c1ccccc1Cl)c1ccccc1)C(=O)Nc1cccc(Cl)c1Cl (stereo not drawn) | 21.1 | 12.6 | 1.8 | -15.3 | -9.7 | 5.3
N#Cc1c2ccc(O)cc2n2ccccc12 | -64.5 | 18.2 | 4.3 | 9.6 | -0.8 | 71.2*
O=C1NN=C2CCCCCCCCCCC12 (stereo not drawn) | 3.9 | 9.2 | -2.8 | 9.2 | / | -14.6
COC(=O)C1=C(C)N(Cc2ccccc2)C(=NCc2ccc(OC)cc2)N[C@H]1c1ccccc1 | 69.0* | 5.6 | 4.4 | -1.7 | 2.7 | -14.1
C/C(=N\NC(=O)c1ccc(Cl)c(Cl)c1)c1ccccn1 | -18.8 | -177.9 | 90.6* | -5.0 | 65.5* | 46.5
CC(/C=N/NC(=O)c1cc(-c2ccncc2)nc2ccccc12)=C\c1ccco1 | 0.3 | 25.2 | 13.0 | -36.3 | 67.9* | 49.1
Cc1cc2nc(C(C)(C)C)c(Cc3ccccc3)n2c(C)c1Br | 3.2 | 17.6 | -6.8 | -9.4 | / | 29.2
COC(=O)C1=C(C)N(Cc2ccccc2)C(=NCc2cccc(C(F)(F)F)c2)N[C@H]1c1cccc(F)c1 | 99.7* | 9.8 | -3.8 | -97.2* | 93.6* | 84.3*
Cc1ccc(S(=O)(=O)c2nc(Cc3ccccc3)oc2N2CCOCC2)cc1 | 11.1 | 11.0 | -4.8 | 12.7 | -2.3 | -41.0
CC1Cc2ccccc2N1C(=O)CCS(=O)(=O)c1ccc2c(c1)NC(=O)CS2 (stereo not drawn) | 1.5 | 15.1 | -0.9 | 2.9 | 10.2 | 11.0
CCc1nc2ccc(C(=O)Nc3cccc(NS(C)(=O)=O)c3)cn2c1N(C)CCN1CCOCC1 | -11.6 | 4.0 | -6.8 | -6.6 | / | 9.2
COc1ccc2c(CC(=O)OCC(=O)N(C)c3c(N)n(Cc4ccccc4)c(=O)[nH]c3=O)coc2c1 | -4.4 | 5.0 | 93.9* | 16.6 | -3.0 | -27.5
COc1cccc(NC(=O)CN(C)C(=O)c2cc(-c3cccc(Br)c3)nc3ccccc23)c1 | 71.1* | -8.7 | 7.5 | -7.4 | 10.6 | -25.4
Cc1ccc2c(Cl)cc(Cl)c(O)c2n1 | 46.4 | 6.2 | 66.0 | -35.4 | 72.9* | 52.5*
SMILES | Peg3 promoter | HIF-2a block | Shn3 inh set2 | KKLEB cytotox | TRPM1 prom inh | CF NFkB block
COc1ccc(/C=C2\SC(=Nc3ccccc3OC)NC2=O)cc1 | 24.1 | -51.2 | 1.2 | -8.3 | -0.7 | 56.5*
CCc1ccc(-n2c(O)c(C=NCCN(CC)CC)c(=O)[nH]c2=O)cc1 | 7.3 | -2.3 | 95.8* | 9.6 | 3.9 | -7.6
CCn1cc(C(=O)NCCCN2CCCC(C)C2)c(=O)c2cc(S(=O)(=O)N3CCc4ccccc4C3)ccc21 (stereo not drawn) | 27.0 | 18.8 | 14.1 | -3.1 | -2.1 | -0.8
CS(=O)(=O)c1ccc(C(=O)OCc2nnc(-c3ccc(Cl)cc3)o2)cc1[N+](=O)[O-] | 103.6* | -12.1 | 5.6 | -19.1 | 25.1 | 12.3
O=C(C#Cc1ccccc1)Nc1cccc(F)c1 | -30.8 | -130.8 | -105.7 | -56.7* | 32.5 | 58.1*
COc1ccccc1NC(=S)NN=C(C)c1ccccn1 | -33.2 | -109.6 | 91.4* | 9.7 | 54.0 | 2.3
CCN(CC)CCCN=Cc1c(O)n(-c2c(C)cccc2C)c(=O)c2ccccc12 | 10.1 | 10.7 | -10.8 | -0.4 | / | -4.0
O=S(=O)(c1cc(F)ccc1F)N1CCN(c2ncnc3ccccc23)CC1 | 20.7 | 28.2 | 87.9* | -13.4 | 32.2 | 21.8
COc1ccc(OCC(O)CNC(C)c2ccccc2)cc1 (stereo not drawn) | -5.9 | 18.4 | -0.5 | -12.9 | -13.8 | -3.7
C/C(=N\NC(=O)C(c1ccccc1)c1ccccc1)c1ccc(O)cc1 | 21.2 | 18.5 | 10.5 | 4.8 | 4.6 | -0.5
Cc1cc(C(=O)CCl)c(C)n1CCc1ccc(F)cc1 | 56.0* | -4.7 | 70.2 | -10.0 | 88.3* | 18.5
Cc1nn(-c2ccc(F)cc2)c2sc(C(=O)OCC(=O)N3CCC(C)CC3)cc12 | 22.0 | 13.4 | -8.4 | -3.0 | -3.3 | -23.3
O=C(c1cnn2c1NC(c1ccco1)CC2C(F)(F)F)N1CCN(c2cccc(Cl)c2)CC1 (stereo not drawn) | 50.1* | 28.8 | 32.8 | -0.7 | 17.7 | 8.7
COCCN1CCN(C(=O)C2CCC(=O)N(Cc3cccc(C(F)(F)F)c3)C2)CC1 (stereo not drawn) | -2.0 | -6.9 | -3.1 | -8.6 | -0.2 | -0.3
O=C(CCN1CCN(Cc2ccccc2)CC1)NNC(=O)Nc1cccc([N+](=O)[O-])c1 | 5.1 | -0.6 | 6.0 | 12.7 | 1.5 | 6.0
CCOC(=O)c1sc(NC(=O)CN2C(=O)C3CC=CCC3C2=O)nc1C (stereo not drawn) | 88.5* | 15.4 | 7.1 | 2.1 | 1.4 | 11.5
COc1ccc(Cn2c(O)c(C=Nc3ccccc3C(=O)O)c3ccccc3c2=O)cc1 | 21.1 | 13.9 | -0.6 | 10.2 | 16.0 | 6.5
Cc1c(OCC(=O)NC2CC(C)(C)NC(C)(C)C2)ccc2c3c(c(=O)oc12)CCC3 | -2.0 | -0.5 | -23.4 | -8.0 | 3.8 | -20.9
O=C(Nc1cccc(Cl)c1)c1cccc(Oc2ccc([N+](=O)[O-])cc2Cl)c1 | 33.7 | -40.1 | 1.6 | -1.5 | 12.2 | 22.7
